From PubChem
The list is not random: actives were taken first. Their share in the collection is about 4.8%.
HIF act: HIF pathway transcriptional activation. U2OS HRE-luciferase reporter, luminescence; normalized: DMSO 0%, desferrioxamine 100%. hit rate 0.32% among 300,000. activation, % at 7.5 µM (by protocol). AID 1910;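 active = mean activation of at least 10% of the iron chelator positive control signal, with at least half of replicates also reaching 10%; inconclusive = mean and replicate majority disagree about reaching 10%; inactive = mean and most replicates under 10%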
ALR H2O2 inh: inhibitors of human sulfhydryl oxidase ALR; P55789; purified ALR, DTT oxidation, H2O2 HRP-luminol luminescence; inhibition, % (no concentration beside the values); hit rate 3.8% among 290,000; AID 485317;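 active = mean replicate inhibition above about 79%, with every replicate also reaching it, limit read from the data; inconclusive = only one of the two criteria met; inactive = mean below limit and not every replicate reaching it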
Target sequence (P55789 whole entry, looked up): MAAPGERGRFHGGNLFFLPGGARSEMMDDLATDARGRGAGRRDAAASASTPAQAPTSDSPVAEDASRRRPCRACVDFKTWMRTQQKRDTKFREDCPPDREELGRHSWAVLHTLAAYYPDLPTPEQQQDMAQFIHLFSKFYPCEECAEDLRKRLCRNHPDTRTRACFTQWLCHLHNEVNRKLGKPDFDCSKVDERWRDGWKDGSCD
Mot1-301 SUMO: SUMOylation pathway inhibition by Mot1-301 growth rescue; S. cerevisiae Mot1-301 growth rescue, ATP luminescence, 38.5C; percent above DMSO median, 100 means doubled; growth rescue, % at 18.8 µM; hit rate 1% among 320,000;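 active = every valid replicate shows activation above 250% relative to neutral control wells; inactive = the rest, any valid replicate at or below 250%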
AI-2 QS modul: modulates the Vibrio harveyi AI-2 quorum sensing system; Vibrio harveyi JMH597 AI-2 luminescence/OD600 ratio, 9 h; hits give low values; strain lacks LuxN and CqsS sensors; 0 = neutral-control median; activity change, % at 7.5 µM; hit rate 0.4% among 300,000; AID 2094; in the data active = activity change below about -75%, passing the limit was not always enough; inconclusive = no clear call, values can overlap the other calls;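 also: luminescence divided by OD600 gain over 9 h not by final OD600 alone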
Large screens that a line does not name were inactive.

CCN(CCCNC(=O)CN(C)S(=O)(=O)c1cccc2nsnc12)c1ccccc1	ALR H2O2 inh 95
CCCCn1c(SCC(=O)Nc2ccc(OC)cc2)nc2ccc(N3CCOCC3)cc2c1=O	ALR H2O2 inh 99
Cc1ccc(S(=O)(=O)N2CCOCC2)cc1NC(=O)COC(=O)Cc1cccs1	none
COc1ccccc1CNC(=O)COC(=O)c1ccc(NC(N)=O)cc1	Mot1-301 SUMO 325
O=C(CNC(=S)NC(=O)c1cccc([N+](=O)[O-])c1)c1ccccc1	none
O=C(CCl)c1ccc2c(c1)CCN2C(=O)C1CC1	HIF act 34.5
CN(Cc1nccn1C)C(=O)C1CCC(=O)N(CCc2ccc(Cl)cc2)C1 (stereo unspecified)	none
Cc1oc(-c2ccc(Cl)cc2)nc1CS(=O)CC(=O)NC1CCCC1 (stereo unspecified)	ALR H2O2 inh 99
O=C1CN(C(=O)c2ccccc2F)C(c2ccc(F)cc2)c2cc(Br)ccc2N1 (stereo unspecified)	none
CC1CCC2(CC1)Nc1ccccc1C(=O)N2c1ccccc1 (stereo unspecified)	none
O=C(COc1ccccc1[N+](=O)[O-])N1CCN(c2ccccn2)CC1	none
CCS(=O)(=O)CCSc1nc2ccccc2s1	ALR H2O2 inh 99.0
CC1CCCCN1S(=O)(=O)c1ccc(C(=O)Nc2nnc(C3=COCCO3)o2)cc1 (stereo unspecified)	ALR H2O2 inh 97
O=C(O)Cc1c[nH]c2ccccc12	none
C(=N\Nc1nc2ccccc2[nH]1)/c1ccc2c(c1)OCO2	none (no result: ALR H2O2 inh, Mot1-301 SUMO)
O=C(O)CSc1c[nH]c2ccccc12	ALR H2O2 inh 98 (no result: Mot1-301 SUMO)
C/C(=N/NS(=O)(=O)c1ccc(Br)cc1)c1ccc(C)o1	ALR H2O2 inh 98.0
COc1ccc(NCc2nnc(SCC(=O)Nc3cccc(C)c3)o2)cc1	ALR H2O2 inh 99 (no result: Mot1-301 SUMO)
O=C1ON=C(c2ccccc2)/C1=C/c1ccc(O)cc1	ALR H2O2 inh 86.8
CCOc1ccc(NC(C)c2cc(Cl)ccc2O)cc1 (stereo unspecified)	ALR H2O2 inh 98.9
COc1ccc(OC)c(NC(=O)CSc2nnc(CNc3ccc(F)cc3)o2)c1	ALR H2O2 inh 91 (no result: Mot1-301 SUMO)
CCc1ccc(N(CC(=O)NCc2ccco2)C(=O)CCC(=O)Nc2nccs2)cc1	none
CCCCN(C(=O)C(C)N1C(=O)c2ccccc2C1=O)c1c(N)n(CC(C)C)c(=O)[nH]c1=O (stereo unspecified)	none (no result: HIF act, AI-2 QS modul)
CC(=O)Nc1ccc(Nc2ncnc3c2cnn3-c2ccccc2)cc1	none
O=C(c1cc(Br)ccc1O)N1CCN(S(=O)(=O)Cc2ccccc2)CC1	none (no result: HIF act, AI-2 QS modul)
CN1C(=O)/C(=C/c2ccc(OC(=O)c3ccco3)cc2)SC1=S	none
COc1cccc(Nc2nc3ccccc3n3nnnc23)c1	ALR H2O2 inh 97 (no result: Mot1-301 SUMO)
CCOc1ccc(NC(=O)Nc2ccc3c(c2)nnn3C)cc1	ALR H2O2 inh 99 (no result: HIF act)
O=C(NCc1ccco1)c1cc(-c2ccccc2)c(N2CCOCC2)s1	ALR H2O2 inh 87
CC1=C(C(=O)OCc2ccccc2)C(c2ccccc2)NC(=O)N1 (stereo unspecified)	none
O=C(O)CSc1c(-c2cccs2)[nH]c2ccccc12	ALR H2O2 inh 99
CC(C)Cc1nc2ccccc2[nH]1	none
CCC(C)N1CC(O)=C(c2nc3ccccc3[nH]2)C1=N (stereo unspecified)	ALR H2O2 inh 82 (no result: HIF act)
Cc1ccc(S(=O)(=O)NNC(=O)c2ccc3ccccc3n2)cc1	ALR H2O2 inh 88
Cc1ccc(CNC(=O)N2CCN(S(=O)(=O)c3ccccc3)CC2)cc1	none
Cc1ccc(C)c(NC(=O)CSc2nc3c(c(=O)n2C)SC(C)C3)c1 (stereo unspecified)	none
COc1ccc(NC(=O)CSC(C)c2nc3ccccc3c(=O)[nH]2)cc1 (stereo unspecified)	none
CCC(C)C(=O)N1CCc2cc(-c3csc(N)n3)ccc21 (stereo unspecified)	ALR H2O2 inh 98.2
Nc1ccc2nc(Cc3ccccc3)[nH]c2c1	ALR H2O2 inh 100
Cc1ccc(-c2nc3cnccn3c2Nc2c(C)cccc2C)o1	ALR H2O2 inh 98.1
Cc1[nH]nc(-c2ccc(O)cc2O)c1Oc1ccccc1	ALR H2O2 inh 98.4 (no result: HIF act)
Cc1nc2cc(N)ccc2n1-c1ccccc1	ALR H2O2 inh 99.1
COC(=O)/C=C1/S/C(=N/NC(=O)c2ccccc2OC)NC1=O	ALR H2O2 inh 97
COC(=O)/C=C/c1ccc2c(c1)OCO2	none
CC(C)NC(=O)c1onc(CSc2ccc(F)cc2)c1C(=O)NC(C)C	none
Cc1cc(OCC(=O)OCC(=O)N2CC(C)CC(C)C2)ccc1Cl (stereo unspecified)	none (no result: HIF act, AI-2 QS modul)
Cc1nc2ccccc2n1-c1ccccc1	none
O=C(c1ccc(-c2cccc(C(F)(F)F)c2)o1)N1CCCCCCC1	Mot1-301 SUMO 533
Cc1ccc(/C=N/n2c(-c3ccco3)n[nH]c2=S)cc1	none
COc1ccc(/C=N/N=C/c2ccc(OC)c(OC)c2)cc1OC	none (no result: ALR H2O2 inh)
O=C1NCCCC2c3c(cc(Br)c(O)c3Br)OC12N1CCOCC1 (stereo unspecified)	ALR H2O2 inh 94
Cc1nnc(NC(=O)c2nc(S(=O)(=O)Cc3ccccc3)ncc2Cl)s1	ALR H2O2 inh 99 (no result: Mot1-301 SUMO)
CC1(C)CC(=O)C2=C(C1)Nc1ccccc1NC2c1nc2ccccc2[nH]1 (stereo unspecified)	ALR H2O2 inh 98
O=C(CSc1ccccc1C(=O)NCCCN1CCCC1=O)NCc1ccco1	none
CCCCCOc1ccc(Br)cc1CSC(=N)N	none (no result: ALR H2O2 inh, Mot1-301 SUMO)
COc1ccc(/C=N/Nc2ncnc(Cl)c2N)cc1OC	none
COC(=O)C1(c2ccccc2)NC(c2ccc(O)cc2)C2C(=O)N(c3ccc4c(c3)OCO4)C(=O)C21 (stereo unspecified)	Mot1-301 SUMO 259.5
O=C(c1cccc2ccccc12)N1CCN=C1SCc1ccc([N+](=O)[O-])cc1	ALR H2O2 inh 98
O=[N+]([O-])c1cccc(Cl)c1NCCNc1ncc(C(F)(F)F)cc1Cl	ALR H2O2 inh 100
O=C1COc2ccc(C(=O)COC(=O)Cc3ccc(F)cc3)cc2N1	AI-2 QS modul -82
COc1cccc(-n2ccnc2SCC(=O)Nc2cc(C)on2)c1	ALR H2O2 inh 83
CC1CCc2sc(-c3n[nH]c(=S)o3)cc2C1 (stereo unspecified)	ALR H2O2 inh 98.2
O=C(CSc1nc(O)cc(=O)[nH]1)C1CC1	ALR H2O2 inh 86
S=c1[nH]nc(-c2cccc(Cl)c2)n1/N=C/c1ccco1	ALR H2O2 inh 97
Cc1cccc(Cc2c(C)nc3nc(SCC(=O)NCc4ccco4)nn3c2C)c1	ALR H2O2 inh 77
